Most compounds without a hit are left out; they make up all but 1.6% or so of the library.
KCNQ2 pot = enhances the rat KCNQ2 potassium channel. O88943. CHO-K1 KCNQ2, FluxOR thallium flux fluorescence; hits give high values. B-score at 10 µM. 310,000 tested, 0.54% active. AID 2239;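 active = fluorescence ratio B-score at least 3 SD of library B-scores, with initial fluorescence B-score within 3 of them, cut at about 5.3 in these data; same plate scores as AID 2156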;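 note: B-score of peak minus minimum over baseline fluorescence ratio after K+ and Tl+ stimulus; positive B-score means potentiation of KCNQ2 with more thallium influx and brighter signal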
KCNQ2 inh = blocks the rat KCNQ2 potassium channel | O88943 | AID 2156 | 310,000 tested, 1.1% active | B-score at 10 µM | CHO-K1 KCNQ2, FluxOR thallium flux, 20 min; hits give low values;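 active = fluorescence ratio B-score at most minus 3 library SDs, with starting brightness B-score within 2 library SDs, cut at about -5.5 in these data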
Kir21 confirm = confirmation of mouse Kir2.1 potassium channel inhibitors | Kir2.1-expressing cells, FluxOR thallium flux fluorescence; hits give low values | 2,300 tested, 41% active | shares compounds with KCNQ2 pot | Tl flux remaining, % of negative control (hits give low values), % at 10 µM;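 active = Primary-screen hit whose thallium flux fell at least 3 control SD below untreated wells in both duplicates, with normal baseline fluorescence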
Target sequence (P35561 whole entry, looked up): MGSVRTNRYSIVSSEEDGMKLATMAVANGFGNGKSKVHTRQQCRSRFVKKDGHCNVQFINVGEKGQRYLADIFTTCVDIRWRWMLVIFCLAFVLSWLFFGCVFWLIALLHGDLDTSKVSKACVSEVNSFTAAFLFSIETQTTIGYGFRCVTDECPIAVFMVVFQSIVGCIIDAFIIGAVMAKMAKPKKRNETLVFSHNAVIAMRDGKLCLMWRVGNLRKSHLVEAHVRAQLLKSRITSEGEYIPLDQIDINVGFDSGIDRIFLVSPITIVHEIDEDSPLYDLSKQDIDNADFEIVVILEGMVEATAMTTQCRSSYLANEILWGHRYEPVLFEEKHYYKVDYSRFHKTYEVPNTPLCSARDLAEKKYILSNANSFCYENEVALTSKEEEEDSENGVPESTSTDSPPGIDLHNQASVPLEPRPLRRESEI
HEK293 Tl flux = counter-screen for Kir2.1 inhibitors: effect in parental HEK293 cells; shares compounds with KCNQ2 pot; FluxOR thallium flux fluorescence; 0% = unstimulated blank wells; FluxOR signal as % of negative control (100 = no effect), % at 10 µM; 2,300 tested, 19% active; AID 2105;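 active = dye signal at least 3 control SD above or below untreated wells in both duplicates, raw fluorescence within 3, either direction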;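 note: percent is based on the flux ratio of peak minus minimum fluorescence over baseline F0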
CHO-K1 ctr = counter-screen for KCNQ2 potentiators: effect in parental CHO-K1 cells; activity increase over 3SD of controls, % at 10 µM; FluxOR thallium flux fluorescence; zero = vehicle mean+3SD, 100% = vehicle-minus-blank window; AID 2282; shares compounds with KCNQ2 pot; 1,200 tested, 43% active;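 active = signal rise of at least 3 SD above the untreated control mean, in both duplicate wells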;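 note: counter screen of KCNQ2 potentiator hits so any rise reflects channel-independent effects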
KCNQ1 pot spec = tests whether KCNQ2 potentiators also act on human KCNQ1. AID 2283. CHO KCNQ1 stable, FluxOR thallium flux fluorescence; beyond 3SD, as % of vehicle-control signal. 1,200 tested, 28% active. shares compounds with KCNQ2 pot. activation over 3SD threshold, % at 10 µM;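 active = fluorescence ratio rise of at least 3 SD of vehicle wells above their mean, in both replicate wells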
KCNQ2 pot conf = rat KCNQ2 channel potentiator confirmation; shares compounds with KCNQ2 pot; CHO-KCNQ2 cells, FluxOR thallium flux fluorescence; potentiation, less the hit threshold, % at 10 µM; 1,200 tested, 68% active;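 active = fluorescence ratio rising 3 SD or more over the vehicle control mean in both replicates, plus primary screen hit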;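 note: peak minus minimum thallium fluorescence divided by baseline after K/Tl stimulus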
Kir21 spec = mouse Kir2.1 off-target activity of KCNQ2 potentiators | shares compounds with KCNQ2 pot | HEK293 Kir2.1, FluxOR thallium flux fluorescence | activity over 3SD threshold, % at 10 µM | 1,200 tested, 2% active | AID 2345;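 active = fluorescence ratio rise of at least 3 SD above the vehicle-control mean, seen in both replicates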
KCNQ2 W236L pot = rat KCNQ2 W236L mutant potentiation by KCNQ2 potentiators | shares compounds with KCNQ2 pot | CHO KCNQ2-W236L, automated patch clamp current | current increase over 3SD of negative controls (%), hits give high values, % at 25 µM | 940 tested, 10% active;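 active = current increase at least 3 SD of the untreated controls above them in both duplicate recordings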
Large screens that a line does not name were inactive (follow-up assays come after a bar, where shown).

CC1CN(c2ccc([N+](=O)[O-])c(N3CCCCC3)c2)CCN1 (stereo not given)	none (no result: KCNQ2 pot)
Fc1ccc(CCNCc2ccccc2Cl)cc1	none
O=C1C(=O)c2ccccc2-c2ccccc21	KCNQ2 pot 6.2 | Kir21 confirm inactive | HEK293 Tl flux inactive | CHO-K1 ctr inactive | KCNQ1 pot spec inactive | KCNQ2 pot conf inactive | Kir21 spec inactive | KCNQ2 W236L pot 3.4%
CN(C)CCSCc1nnc2n1-c1ccc(Cl)cc1C(c1ccccc1Cl)=NC2	none (no result: KCNQ2 pot)
CCC(=NCC1CCCO1)c1c(O)n(-c2ccccc2C)c(=O)[nH]c1=O (stereo not given)	none
CC(C)CN1CCN(Cc2ccc(F)cc2Cl)CC1CCO (stereo not given)	none (no result: KCNQ2 pot)
Cc1cc(C)n(CCOC(=O)C2C(C=C(Cl)Cl)C2(C)C)n1 (stereo not given)	none (no result: KCNQ2 pot) | Kir21 confirm 43% | HEK293 Tl flux inactive
CN1CC(C(=O)c2ccc([N+](=O)[O-])cc2)C(c2ccc(Cl)cc2)C1 (stereo not given)	none (no result: KCNQ2 pot)
O=C(NCc1cccnc1)Nc1ccc([N+](=O)[O-])cc1	none (no result: KCNQ2 pot)
CN1CCN(/N=C/c2c(O)n(Cc3ccc(F)cc3)c(=O)[nH]c2=O)CC1	none
Oc1ccc(C2NCc3ccccc3-n3cccc32)cc1Cl (stereo not given)	none | Kir21 confirm 59% | HEK293 Tl flux inactive
FC(F)(F)c1cccc(C2NCc3ccccc3-n3cccc32)c1 (stereo not given)	none (no result: KCNQ2 pot)
O=c1[nH]c(O)c(N=Nc2cc([N+](=O)[O-])ccc2O)c(=O)[nH]1	none (no result: KCNQ2 pot)
CCCCCSc1cc(OC)c(CCN)cc1OC	none (no result: KCNQ2 pot) | Kir21 confirm 46% | HEK293 Tl flux inactive
COc1ccc(C(=O)O/N=C(/C(N)=O)P(=O)(OC(C)C)OC(C)C)cc1	KCNQ2 pot 6.4 | Kir21 confirm inactive | HEK293 Tl flux inactive | CHO-K1 ctr inactive | KCNQ1 pot spec 4.2 | KCNQ2 pot conf 27 | Kir21 spec inactive | KCNQ2 W236L pot inactive
CC(C)c1ccc(-n2c(O)c(C=NC(CCS(C)=O)C(=O)O)c(=O)[nH]c2=S)cc1 (stereo not given)	none
Cc1c(CCN)ccc2c1[nH]c1ccccc12	none (no result: KCNQ2 pot)
NC(N)=N/N=C/c1ccc(N(c2ccccc2)c2ccccc2)cc1	none | Kir21 confirm inactive | HEK293 Tl flux inactive
O=C(O)c1[nH]c(=O)[nH]c(=O)c1F	none
CCC1=Nc2cc(C(=O)N3CCC4(CC3)OCCO4)ccc2Sc2ccc(C)cc21	none (no result: KCNQ2 pot)
FC(F)(F)c1ccc(NC2=NCCCS2)cc1	none
CCOc1ccc(Cl)cc1CNCCc1ccc(F)cc1	none (no result: KCNQ2 pot) | Kir21 confirm 24% | HEK293 Tl flux inactive
Cc1ccc(C(=O)N[C@@H](C)CN2C3=NC[C@@H](Cc4ccccc4)N3C[C@H]2Cc2ccc(O)cc2)cc1Br	none (no result: KCNQ2 pot) | Kir21 confirm 49% | HEK293 Tl flux inactive
CNC(=O)Oc1ccc(N(C)C)cc1C(C)C	none
Cc1ccccc1Cc1c(C)nc2nc(SCC(=O)N3CCC4(CC3)OCCO4)nn2c1C	none
c1ccc(CNc2c3c(nc4ccccc24)CCC3)cc1	none | Kir21 confirm inactive | HEK293 Tl flux inactive
Cc1ccc(C(=O)N[C@@H](C)CN2C3=NC[C@H](Cc4ccccc4)N3C[C@H]2Cc2ccc(O)cc2)cc1Br	none (no result: KCNQ2 pot)
Oc1ccc(C(=C(Cl)Cl)c2ccc(O)cc2)cc1	KCNQ2 pot 11 | Kir21 confirm 38% | HEK293 Tl flux inactive | CHO-K1 ctr 47 | KCNQ1 pot spec inactive | KCNQ2 pot conf 0.8 | Kir21 spec inactive | KCNQ2 W236L pot inactive
COc1cc(CC(C)N)c(OC)cc1I (stereo not given)	none
COc1ccc(Cc2nccc3cc(OC)c(OC)cc23)cc1OC	none (no result: KCNQ2 pot) | Kir21 confirm 43% | HEK293 Tl flux inactive
COc1ccc(CCNCc2ccc(C)s2)cc1OC	none
O=C1C(=O)c2cccc3cccc1c23	none (no result: KCNQ2 pot)
C[C@]12N[C@H](Cc3ccccc31)c1ccccc12	none
c1ccc(C(OCCN2CCN(c3ncccn3)CC2)c2ccccc2)cc1	none
CN1CC(C(=O)c2cccc(C(F)(F)F)c2)C(c2ccc(Cl)cc2)C1 (stereo not given)	none (no result: KCNQ2 pot) | Kir21 confirm 42% | HEK293 Tl flux 59%
COc1ccc(CCNCc2c(OC)ccc3ccccc23)cc1	none (no result: KCNQ2 pot) | Kir21 confirm 28% | HEK293 Tl flux inactive
COc1cccc(C(=O)C2CN(C)CC2c2ccc(Cl)cc2)c1 (stereo not given)	none (no result: KCNQ2 pot) | Kir21 confirm 38% | HEK293 Tl flux inactive
COc1ccccc1C1C([N+](=O)[O-])=C(N)Oc2c1c(=O)oc1ccccc21 (stereo not given)	none
Oc1ccc(CC2(N3CCCC3)CCCCC2)cc1	none (no result: KCNQ2 pot)
O=S(=O)(c1ccccc1)N1CCN2CCCC2C1 (stereo not given)	none (no result: KCNQ2 pot)
COc1ccc(/C=N\N=C(N)N)cc1	none
COc1ccc(CCNCc2ccccc2)cc1	none
CC(C)CNc1c2c(nc3ccccc13)CCC2	none
CN1CC(C(=O)c2ccccc2)C(c2ccccc2)C1 (stereo not given)	none
O=C1C2CCN(CC2)C12CC2c1ccc(C(F)(F)F)cc1 (stereo not given)	none (no result: KCNQ2 pot)

Bioassay records: PubChem BioAssay, Johns Hopkins Ion Channel Center
